# In article PMC4336329 (PLoS ONE, 2015):
# In all, about 310,000 compounds went through this assay and about 14,000 (4.5%) showed an effect of 50% or more. The effect is printed as a negative number. Only a selection was taken, and strong results are over-represented in it overall.
# Target: human ether-à-go-go-related gene (hERG) potassium channel (human, UniProt Q12809)
# Assay: primary screen, population patch clamp on CHO cells stably expressing hERG; higher = less effect of the substance
# 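Further: peak tail current of the secondary pulse compared with the same well before compound.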
# human ether-à-go-go-related gene (hERG) potassium channel, sequence (Q12809 whole entry, looked up): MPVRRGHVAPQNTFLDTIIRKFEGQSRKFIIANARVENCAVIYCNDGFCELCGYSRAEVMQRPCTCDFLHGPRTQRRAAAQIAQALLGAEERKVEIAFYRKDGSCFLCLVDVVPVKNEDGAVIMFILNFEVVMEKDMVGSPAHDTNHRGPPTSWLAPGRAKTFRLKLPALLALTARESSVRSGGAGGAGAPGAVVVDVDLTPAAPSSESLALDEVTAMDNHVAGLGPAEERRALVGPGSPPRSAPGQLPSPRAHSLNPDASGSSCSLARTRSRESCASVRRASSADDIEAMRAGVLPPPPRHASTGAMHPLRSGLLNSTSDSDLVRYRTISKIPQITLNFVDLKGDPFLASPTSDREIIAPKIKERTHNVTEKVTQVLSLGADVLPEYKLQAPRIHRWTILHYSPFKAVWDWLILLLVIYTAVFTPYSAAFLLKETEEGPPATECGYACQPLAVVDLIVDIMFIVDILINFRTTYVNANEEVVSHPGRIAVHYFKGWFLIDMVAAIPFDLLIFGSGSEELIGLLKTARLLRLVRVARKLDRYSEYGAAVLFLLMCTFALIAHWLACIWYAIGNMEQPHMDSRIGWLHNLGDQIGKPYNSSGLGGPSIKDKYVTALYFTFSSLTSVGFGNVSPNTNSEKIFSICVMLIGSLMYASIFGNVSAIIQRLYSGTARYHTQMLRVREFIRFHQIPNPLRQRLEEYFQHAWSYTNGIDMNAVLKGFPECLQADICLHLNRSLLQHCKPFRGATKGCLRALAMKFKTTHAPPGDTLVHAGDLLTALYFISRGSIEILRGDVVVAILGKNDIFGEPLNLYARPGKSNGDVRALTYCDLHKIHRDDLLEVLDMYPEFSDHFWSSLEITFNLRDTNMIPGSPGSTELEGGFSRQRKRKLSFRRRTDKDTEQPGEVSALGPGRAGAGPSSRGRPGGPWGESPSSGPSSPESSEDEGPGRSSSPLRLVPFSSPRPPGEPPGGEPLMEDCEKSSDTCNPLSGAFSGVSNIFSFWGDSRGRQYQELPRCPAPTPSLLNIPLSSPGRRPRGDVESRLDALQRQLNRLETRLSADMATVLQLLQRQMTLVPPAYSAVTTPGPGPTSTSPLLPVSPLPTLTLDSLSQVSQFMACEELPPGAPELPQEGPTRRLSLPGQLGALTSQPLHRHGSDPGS
row,Structure (SMILES),"hERG current change (%, negative = inhibition) at 10uM [%]"
1,Nc1nnc(SCC(=O)Nc2ccccc2N2CCOCC2)s1,3.88
2,O=C(O)C(=O)O.O=S(=O)(c1cccc(C(F)(F)F)c1)N(CCCN1CCOCC1)Cc1cccs1,-51
3,CC(NC(=O)c1cccs1)C(=O)NC1=NCCS1 (centres unmarked),1.3
4,COc1ccc(C2CC(=O)C(C=NCCN3CCN(C(=S)Nc4ccccc4)CC3)=C(O)C2)cc1OC (centres unmarked),-20.1
5,Cc1ccc(/C=C/C(=O)NCCc2c[nH]c3ccccc23)o1,-7.78
6,CC1CN(C(=O)C(C)OC(=O)c2ccc3ncsc3c2)CC(C)O1 (centres unmarked),20.1
7,O=C(c1ccco1)N1CCN(Cc2ccc(Cl)cc2)CC1,-14
8,Cc1cc(C(=O)Nc2cccc3ccccc23)c(C)o1,4.69
9,Cc1csc(=Nc2cccnc2)n1Cc1ccco1,-0.17
10,COc1ccc(N2CCN(S(=O)(=O)/C=C/c3ccccc3)CC2)cc1,1.54
11,Cc1cc(N2CCCC2=O)ccc1S(=O)(=O)Nc1c(C)nn(C)c1C,12.3
12,COc1ccc(CNC(=O)COC(=O)c2ccc(C)c(S(=O)(=O)N3CCOCC3)c2)cc1OC,6.13
13,CCN(CC)c1ccc(CNc2nc3ccccc3n2C(C)C)cc1,1.88
14,O=C(C1=NN[C@@H]2C(=O)N(Cc3ccccc3)C(=O)[C@H]12)c1ccc([N+](=O)[O-])cc1,-50.2
15,COc1ccc(CN2CCN(C)CC2)cc1OCc1ccccc1,-19
16,COc1ccc(-c2nn(-c3ccccc3)cc2CN2CCCO2)c(F)c1,3.95
17,CCOc1cccc2sc(N(CCN(C)C)C(=O)/C=C/c3cccs3)nc12.Cl,-40.7
18,COc1cccc(N/C(SCc2cccc([N+](=O)[O-])c2)=C(/C#N)C(N)=O)c1,-19.9
19,CCOc1ccc(/C=N/Nc2nc(N3CCCC3)nc(N3CCCC3)n2)cc1OC,-12
20,CCCOC(=O)c1cccc(NC(=O)c2cccnc2)c1,-39.7
21,O=C(CS(=O)(=O)Cc1ccccc1)Nc1ccccc1Cl,1.09
22,COc1ccccc1NC(=O)CN(Cc1ccco1)C(=O)c1ccc(Cl)nc1,-28.4
23,Cn1c(C(=O)NCCN2CCCCCC2)cc2c(=O)n(C)c3ccccc3c21,-13.4
24,CCOc1cccc2sc(N(CCCN(C)C)C(=O)c3ccc(S(=O)(=O)N(C)c4ccccc4)cc3)nc12.Cl,-83.7
25,Cc1cc(C)cc(NC(=S)N2CCN(S(C)(=O)=O)CC2)c1,4.55
26,CCS(=O)(=O)N1CCN(c2ncnc3sc(C)c(C)c23)CC1,-53.7
27,CCOc1ccc(-c2cc(N)n(S(=O)(=O)c3ccc(OC)cc3)n2)cc1,10.7

row,Structure (SMILES),"hERG current change (%, negative = inhibition) at 10uM [%]"
1,COc1ccc(/C(N)=N/OC(=O)/C=C/c2ccccc2)cc1,-37.2
2,Fc1ccc(NC(=S)NCCc2ccc(Cl)cc2)cc1,1.47
3,O=C(CSc1nncn1-c1cccnc1)Nc1cccc(C(F)(F)F)c1,-57.7
4,COc1ccc(C(=O)N2CCN(C3CCN(Cc4ccccc4)CC3)CC2)cc1OC,-42.8
5,Cc1ccc(C(=O)NCc2ccccn2)o1,4.94
6,CCn1c(CCNC(=O)c2ccc(OC)cc2)nnc1SCC(=O)Nc1ccccc1F,-22.7
7,N#C/C(=C\c1ccc(-c2cccc([N+](=O)[O-])c2)o1)C(=O)N1CCOCC1,-6.75
8,CCCN1CCC(N2CCN(c3cccc(C(F)(F)F)c3)CC2)CC1,-75.3
9,CN(C)CCN(C(=O)c1ccc2c(c1)OCCO2)c1nc2ccc(Cl)cc2s1.Cl,-1.19
10,O=C(NNS(=O)(=O)c1ccc(F)cc1)c1ccc(O)cc1,9.17
11,COC(=O)c1cc(NC(=O)c2c(C)noc2C)ccc1N1CCOCC1,17.6
12,COc1ccc2cc(C3CC(c4ccco4)=NN3S(=O)(=O)c3ccccc3)c(Cl)nc2c1 (centres unmarked),4.38
13,O=C(O)c1ccccc1C(=O)Nc1ccc(S(=O)(=O)N2CCCC2)cc1,22.3
14,CCC(=NCCO)c1c(O)n(C2CCCCC2)c(=O)[nH]c1=O,-14.6
15,CCN(CC)S(=O)(=O)c1cc(C)ccc1SC,12.1
16,CC(C)(C)C(=O)Oc1ccc2cc(-c3ccc4ccccc4n3)c(=O)oc2c1,-10.5
17,COCc1cc(C)nc(N/N=C/c2ccc(Cl)c(Cl)c2)c1C#N,12.4
18,Cl.OC(CN1CCCCCC1)CN(c1ccccc1)c1ccccc1 (centres unmarked),-71.8
19,O=C(NCC(=O)N1CCN(c2ccccc2O)CC1)c1cccs1,3.84
20,Cc1cc(=O)[nH]c2c(C)cc(S(=O)(=O)N3CCCCC3)cc12,4.69
21,Cl.Clc1cccc(CN2C3=NCCCN3c3ccccc32)c1,-75.4
22,O=C(c1nnc(Cc2ccc(Cl)cc2)o1)N1CCOCC1,10.7
23,CCCCCn1c(NC(=O)c2ccco2)c(C(=O)OCC)c2nc3ccccc3nc21,-80.4
24,Cc1ccc2sc(N(CCCN(C)C)C(=O)c3nc4ccccc4s3)nc2c1C.Cl,3.59
25,CC(=O)c1c(C(C)=O)c(C)n(C2CCCCC2)c1C,2.97
26,COc1ccc(C)cc1NC(=O)CSc1nnc(COc2ccccc2)n1Cc1ccco1,-9.46
